Results on eight compounds are retold here after PubChem BioAssay (NCATS).

Results filed as inconclusive are left out. The source made the active and inactive calls. Calls come from the whole dose curve; as a rule, active = well fitted curve in the direction sought with a large enough effect; inconclusive = small, poorly fitted or top-dose-only effect, or another doubt; inactive = no such curve, though single readings can be large; an effect the other way counts as inactive or inconclusive.

The target in assay [1] is Aldehyde dehydrogenase, mitochondrial (Homo sapiens) (UniProt P05091). The assay can be described thus: qHTS for Inhibitors of the Aldehyde Dehydrogenase Family (ALDH2) Primary screen (AID 2061308; note: nearly all actives have a fitted effect of over 55% in size). (In qHTS, concentration-response curves come from the screen itself.)
Assay [2] addresses Retinaldehyde dehydrogenase 3 (Homo sapiens) (UniProt P47895). Put plainly: qHTS for Inhibitors of the Aldehyde Dehydrogenase Family (ALDH1A3) Primary screen (AID 2061315).
Assay [3] can be described thus: BET inhibitor-based combinations targeting novel dependencies in MECOM-rearranged (r) AML: SET-2 cell line (AID 2202231). Note: potency is the fitted concentration of half-maximal effect; nearly all actives have a fitted effect of over 35% in size. The note with it: SET-2 AML cells viability, CellTiter-Glo luminescence, 48 h; viability: hits give low values, concentration not given here. A digest of the protocol:
(§1)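 Cells were plated at 500 per well and exposed to an 11-point dose series of each drug for 48 hr. Viability was measured by CellTiter-Glo luminescence, normalized to DMSO and empty-well controls, and summarized as AUC and per-cell-line Z-AUC.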

Assay [4] can be described thus: BET inhibitor-based combinations targeting novel dependencies in MECOM-rearranged (r) AML: OCI-AML3 cell line (AID 2202232). Note: potency is the fitted concentration of half-maximal effect; nearly all actives have a fitted effect of over 35% in size. The note with it: Potency: OCI-AML3 viability. The method in brief: as §1
Assay [5] can be described thus: BET inhibitor-based combinations targeting novel dependencies in MECOM-rearranged (r) AML: MV-4-11 cell line (AID 2202233). Note: potency is the fitted concentration of half-maximal effect; nearly all actives have a fitted effect of over 45% in size. A digest of the protocol: (§2)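 Activity is given as area under the curve and as Z-AUC, mean-centred within each cell line. It comes from 11-point dose curves normalized to DMSO and empty wells. CellTiter-Glo luminescence was read after 48 hr drug exposure of 500 cells/well.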

The nature of assay [6]: BET inhibitor-based combinations targeting novel dependencies in MECOM-rearranged (r) AML: HNT-34 cell line (AID 2202234). Note: potency is the fitted concentration of half-maximal effect; nearly all actives have a fitted effect of over 35% in size. The method in brief:
as §2

A short description of assay [7]: BET inhibitor-based combinations targeting novel dependencies in MECOM-rearranged (r) AML: UCSD-AML1 cell line (AID 2202235). Note: potency is the fitted concentration of half-maximal effect; nearly all actives have a fitted effect of over 40% in size. The method in brief:
as §2

Assay [8] concerns the target Aldehyde dehydrogenase 1A1 (Homo sapiens) (UniProt P00352). The assay can be described thus: qHTS for Inhibitors of the Aldehyde Dehydrogenase Family (ALDH1A1) Confirmatory screens (AID 2061316). Note: nearly all actives have a fitted effect of over 65% in size. Note: potency is the fitted concentration of half-maximal effect.
A short description of assay [9]: BET inhibitor-based combinations targeting novel dependencies in MECOM-rearranged (r) AML: AML-191 cell line (AID 2202236; note: potency is the fitted concentration of half-maximal effect; nearly all actives have a fitted effect of over 35% in size). The method in brief: as §1
Assay [10] is described as follows: BET inhibitor-based combinations targeting novel dependencies in MECOM-rearranged (r) AML: AML-194 cell line (AID 2202237; note: potency is the fitted concentration of half-maximal effect; nearly all actives have a fitted effect of over 40% in size). The method in brief:
as §1

Consider `Cc1nc(-c2cn3c(n2)-c2ccc(-c4cnn(C(C)(C)C(N)=O)c4)cc2OCC3)n(C(C)C)n1`, for which the Potency result in assay [1] and in assay [2] was “inactive” each time. For the same compound, the Potency in assay [3] was 23.5 µM (active); in assay [4], 0.742 µM (active); in assay [5], 5.25 µM (active); in [6], 16.6 µM (active); in assay [7], 0.209 µM (active).
`CCC(=O)Nc1ccc(OCc2cc(C3Nc4ccccc4C(=O)N3Cc3ccccc3)ccc2OC)cc1` (centres undefined): the Potency entry in assay [1], in [2] and in assay [8] was “inactive” in each case.
Take `Cc1ccc(CNc2ncnc3ccc(-c4sc(C)nc4C)cc23)o1`: the Potency entry in [1] and in assay [2] was “inactive” in each case. For the same compound, the Potency in assay [8] is 15.9 µM (active).
For the compound `C=CC(=O)N1CCC(Oc2cc3c(Nc4ccc(Cl)c(Cl)c4F)ncnc3cc2OC)CC1`, the Potency entry in assay [1] and in [2] was “inactive” throughout. Further, the Potency is 20.9 µM (active) in assay [3], 13.2 µM (active) in [4], 10.5 µM (active) in assay [5] and 16.6 µM (active) in [6].
With `CN(C)c1cccc(N2CCN(c3nn4c(=O)c5ccccc5nc4s3)CC2)c1`, the Potency entry in [1] and in assay [2] was “inactive” each time. In addition, in [8], the Potency was 10.1 µM (active).
`COc1ccc(-c2ccc3ncc4c(c3c2)n(-c2ccc(N3CCNCC3)c(C(F)(F)F)c2)c(=O)n4C)cn1`: the Potency result in [1] and in [2] was “inactive” each time. Also, the Potency in assay [3] is 0.332 µM (active); in assay [4] it was 0.235 µM (active); in assay [5], 0.105 µM (active); in assay [7], 0.0525 µM (active); in assay [9], 0.132 µM (active); in assay [10], 0.118 µM (active).
Regarding `Nc1ccc(C(=O)c2cc3c(ccc4ccccc43)[nH]2)cc1`, the Potency result in [1] and in assay [2] was “inactive” throughout. Also, the Potency in assay [3] is 30.3 µM (active); in assay [4], 6.79 µM (active); in [5], 3.82 µM (active); in [7] it was 2.7 µM (active); in assay [9] it was 1.52 µM (active); in assay [10], 2.41 µM (active).
Consider `O=C(O)C1(Cc2cccc(Nc3nccs3)n2)CCC(Oc2cccc(Cl)c2F)CC1` (centres undefined), for which the Potency entry in assay [1] and in assay [2] was “inactive” each time. The Potency was 1.66 µM (active) in assay [3], 0.662 µM (active) in [4], 1.32 µM (active) in assay [5] and 0.468 µM (active) in [6].
